Experimental data as given in PubChem BioAssay (NCATS).
Active and inactive are the calls of the source. The call rests on the fitted dose curve.

Columns and labels:
Assay in all cases: Confirmatory Screen for Target Class Profiling of Small Molecule Inhibitors of Methyltransferases (AID 1745852); on activity change, negative = inhibition: on the % scale 0 is the no-effect control and ±100 the full control effect
[1] = molecular target: Catechol O-methyltransferase (Homo sapiens) (UniProt P21964); conditions: MTase-Glo luminescence, SAH detection, recombinant enzyme; measured here: COMT max response; stronger effect = lower value
[2] = molecular target: Guanidinoacetate N-methyltransferase (Homo sapiens) (UniProt Q14353); conditions: activity change, negative = inhibition: at 57.3 µM (top of the series) unless noted
[3] = molecular target: Nicotinamide N-methyltransferase (Homo sapiens) (UniProt P40261); conditions: MTase-Glo luminescence, SAH detection, recombinant enzyme; measured here: NNMT max response; stronger effect = lower value
[4] = molecular target: Phenylethanolamine N-methyltransferase (Homo sapiens) (UniProt P11086); conditions: MTase-Glo luminescence, SAH detection, recombinant enzyme; measured here: PNMT max response; stronger effect = lower value
Potency means the concentration at half of the fitted maximal effect.

Chain of Phenylethanolamine N-methyltransferase (Homo sapiens) (P11086 whole entry, looked up): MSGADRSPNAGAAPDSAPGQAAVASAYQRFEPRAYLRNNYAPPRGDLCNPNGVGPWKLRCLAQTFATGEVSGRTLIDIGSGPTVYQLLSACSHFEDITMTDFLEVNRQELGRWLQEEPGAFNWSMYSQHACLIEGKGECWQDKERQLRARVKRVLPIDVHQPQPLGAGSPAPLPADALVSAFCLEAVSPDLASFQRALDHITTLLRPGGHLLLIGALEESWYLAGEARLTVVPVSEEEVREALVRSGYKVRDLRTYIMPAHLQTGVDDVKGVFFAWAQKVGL
Chain of Nicotinamide N-methyltransferase (Homo sapiens) (P40261 whole entry, looked up): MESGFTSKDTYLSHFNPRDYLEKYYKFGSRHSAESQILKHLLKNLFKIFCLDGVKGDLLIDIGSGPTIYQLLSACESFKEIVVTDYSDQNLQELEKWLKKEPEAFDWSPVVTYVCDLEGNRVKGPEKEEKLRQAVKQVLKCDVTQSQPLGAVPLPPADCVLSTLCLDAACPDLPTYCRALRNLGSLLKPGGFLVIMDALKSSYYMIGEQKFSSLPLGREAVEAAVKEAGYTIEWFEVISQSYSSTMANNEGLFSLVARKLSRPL
Chain of Catechol O-methyltransferase (Homo sapiens) (P21964 whole entry, looked up): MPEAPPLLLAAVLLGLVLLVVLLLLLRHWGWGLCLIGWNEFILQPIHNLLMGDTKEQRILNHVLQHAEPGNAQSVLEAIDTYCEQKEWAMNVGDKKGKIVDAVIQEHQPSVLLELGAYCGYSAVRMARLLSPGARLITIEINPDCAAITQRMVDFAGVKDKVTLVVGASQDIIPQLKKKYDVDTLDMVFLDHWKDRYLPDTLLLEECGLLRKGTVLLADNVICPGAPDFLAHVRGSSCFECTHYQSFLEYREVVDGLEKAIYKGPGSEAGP

Row | Structure (SMILES) | activity [1] [%] | Potency [2] | activity [3] [%] | activity [4] [%] | activity change, negative = inhibition [2]
1 | O=C(NCCc1ccccc1)N1CCn2cccc2C1Cc1ccccc1 (stereo not given) | 0.987 | inactive | -8.34 | -0.866 | 
2 | COc1ncccc1-c1cc2c(ccn2CC2CCN([S+](C)(=O)[O-])CC2)c(N2CCOCC2)n1 | -8.55 |  | -94.7 | -10.8 | 1.38%
3 | NC(=O)C1(N2CCCCC2)CCN(c2nc3c(S(=O)(=O)c4ccccc4)nnn3c3ccccc23)CC1 | -1.9 |  | -8.86 | -8.88 | 0%
4 | COc1ccc(N2C(=O)c3ccc(-c4ccco4)n3CC2(C)C(=O)NCc2ccccc2)cc1OC (stereo not given) | -7.65 |  | -17.5 | -3.81 | -2.41%
5 | COc1ccc(-c2n[nH]n3c2nc(=O)c2ccc(C(=O)NC(C)c4ccc(F)cc4)cc23)cc1 (stereo not given) | -18.7 |  | -25 | -17.7 | -8.96%
6 | CC1CCN(CCCNC(=O)CCc2nnc3n(Cc4ccc(Cl)cc4)c(=O)c4ccccc4n23)CC1 | -7.96 |  | -19 | -5.13 | -1.55%
7 | COc1ccc(S(=O)(=O)NC[C@H]2Cn3c(-c4ccc(Cl)cc4)cnc3CO2)cc1 | -8.66 |  | -23.7 | -17.1 | -2.1% [at 85.7 µM]
8 | CC(=O)Nc1ccc2c(c1)C1C=CCC1C(c1ccccc1F)N2 (stereo not given) | -18.4 | 42.9 µM (active) | -12.1 | -27.7 | 
9 | c1ccc(Cn2cc(CN3CCN(c4ccncc4)CC3)c(-c3cc4ccccc4o3)n2)cc1 | 5.39 |  | 1.15 | 6.65 | 12.1%
10 | COCCCN1C(=O)c2cc3c(OC)ccc(OC)c3n2CC1(C)C(=O)NC1CCCCC1 (stereo not given) | -9.18 |  | -20.2 | -10 | -5.66%
11 | c1ccc(-c2cc3c(cn2)NCCN(CC2CC2)C3)cc1 | 8.66 |  | 4.63 | 6.73 | 7.08% [at 114 µM]
12 | O=C(NCc1ccc2c(c1)OCO2)c1sc(=S)n2c1[nH]c(=O)c1ccccc12 | -46.4 | 27.1 µM (active) | -20.7 | -48.8 | 
13 | COc1ccc(S(=O)(=O)N2CCC(n3c(=O)[nH]c4ccccc43)CC2)cc1 | -23.2 |  | -15.3 | -23.9 | -12%
14 | CCCC1c2cccn2CCN1C(=O)Nc1ccccc1Br (stereo not given) | -6.73 |  | -13.8 | -7.98 | -3.12%
15 | Cn1c(=O)n(C)c2cc(S(=O)(=O)N3CCN(C4CCCCC4)CC3)c(Cl)cc21 | -1.77 |  | -10.5 | -13.7 | 2.61%
16 | O=C(Cn1c(=O)oc2cc(S(=O)(=O)N3CCCC3)ccc21)NCCC1=CCCCC1 | -0.904 |  | 1.35 | -61.9 | 0.588%
17 | CCOC(=O)c1cccc(Nc2cc(C)nc3ccc(C)cc23)c1 | -4.58 |  | -21.8 | -4.31 | 0%
18 | CC1CCCCN1CCCNC(=O)c1cc2c(s1)CN(C1CCCC1)C2 (stereo not given) | 3.35 |  | 3.93 | 4.11 | 2.38%
19 | CCc1ccc(NS(=O)(=O)c2ccc3c(c2)n(C)c(=O)n3C)cc1 | 4.08 |  | -40.6 | -1.22 | 0%
20 | C[S+](=O)([O-])N1CCC(Cn2ccc3c(N4CCOCC4)nc(-c4cccc5[nH]ncc45)cc32)CC1 | -13.4 |  | -5.17 | -54.3 | -3.16%
21 | OC1(Cn2ccnc2)CCN(Cc2ccccc2Cn2cccn2)CC1 | 3.04 |  | 4.14 | 5.79 | 3.7%
22 | COCCNc1cc(-c2noc([C@@H]3CCCN3CC(C)C)n2)ccn1 | 3.05 |  | -4.35 | 2.32 | 1.02% [at 85.7 µM]
23 | COc1cccc(N2C(=O)NC(=NC3CCCCC3)C23CCCN(CC2CCCCC2)C3)c1 (stereo not given) | -0.686 |  | -50.3 | 1.19 | 10.7%
24 | CC(C)CCn1c(=O)c2ccccc2n2c(CCC(=O)N3CCN(c4ccc(F)cc4)CC3)nnc12 | 1.78 |  | -61.2 | -6.79 | 0%
25 | CC[C@H](C)NC(=O)c1sc(=S)n2c1[nH]c(=O)c1cc(Cl)ccc12 | -75.3 | 24.1 µM (active) | -78.5 | -77 | 

Row | Structure (SMILES) | activity [1] [%] | Potency [2] | activity [3] [%] | activity [4] [%] | activity change, negative = inhibition [2]
26 | COc1ccc(OC)c2c1cc1n2CC(C)(C(=O)NC2CCCCC2)N(Cc2cccnc2)C1=O (stereo not given) | -8.96 |  | -28.2 | -10.7 | -5.74%
27 | CC(C)Cn1c(=O)c2ccccc2n2c(CCC(=O)N3CCC(Cc4ccccc4)CC3)nnc12 | -2.5 |  | -56.6 | -9.36 | 0.755%
28 | Cn1c(=O)n(C)c2cc(S(=O)(=O)Nc3cc4c(cc3NCc3ccccc3)n(C)c(=O)n4C)ccc21 | -26 | 21.5 µM (active) | -35.1 | -25.2 | 
29 | Cc1ccc(Cn2c(=O)c3ccccc3n3c(CCC(=O)NCCCN4CCC(C)CC4)nnc23)cc1 | 0 |  | -6.98 | 0 | 0%
30 | O=C(NCc1cccc(Cl)c1)c1cnc2c(c1)N(C(=O)Cc1ccc(O)cc1)CCC2 | -2.5 |  | -5.79 | -1 | -3.31% [at 85.7 µM]
31 | O=C(CCc1ccccc1)N1CCNc2cnc(Nc3cccnc3)nc2C1 | -28.2 |  | -21.6 | -41.2 | -16.6% [at 85.7 µM]
32 | O=C(CCc1nnc2n(CCc3ccccc3)c(=O)c3ccccc3n12)N1CCN(C2CCCCC2)CC1 | 0 |  | -47.4 | 0.426 | 0%
33 | COc1ccc(CCN2C(=O)c3ccc(-c4ccco4)n3CC2(C)C(=O)NC2CCCC2)cc1OC (stereo not given) | -9.3 |  | -65.9 | -5.82 | -6.46%
34 | O=C(NCc1ccccc1)c1ccc2c(=O)nc3c(-c4ccccc4F)n[nH]n3c2c1 | -13.3 | 0.121 µM (active) | -8.4 | -13.5 | 
35 | CN(C)CCNC(=O)c1ccnc(-c2nnc3ccc(N(C)c4ccccc4)nn23)c1 | -5.96 |  | -14.4 | -6.46 | -11.8% [at 85.7 µM]
36 | N#Cc1cc(CN2CCCC(C(=O)Nc3cccc(-c4ccc(F)cc4)c3)C2)c[nH]1 (stereo not given) | -4.34 |  | -14.2 | -5.67 | -9.38%
37 | CN1CCC(N2C[C@@H]3C[C@H]2C(=O)N(CC2CC2)c2ccccc2O3)CC1 | 4.01 |  | -1.59 | 3.64 | 2.68% [at 85.7 µM]
38 | Cc1ccc(CN2C(=O)c3ccc(-c4ccco4)n3CC2(C)C(=O)NCc2ccc(Cl)cc2)cc1 (stereo not given) | 0 | inactive | -6.21 | 1.57 | 
39 | CC1CC(C)CN(S(=O)(=O)c2ccc3c(c2)oc(=O)n3CC(=O)Nc2cccc(F)c2)C1 (stereo not given) | 1.38 |  | -0.567 | -52.9 | 0%
40 | Cn1c(=O)n(C)c2cc(S(=O)(=O)N3CCN(C4CCCCC4)CC3)ccc21 | -4.43 |  | -8.71 | -5.99 | -0.234%
41 | O=C(CCc1nnc2n(CCc3ccccc3)c(=O)c3ccccc3n12)N1CCN(c2ccccc2)CC1 | 0 |  | -41 | 0.144 | 0%
42 | CC(C)CCn1c(=O)c2ccccc2n2c(CCC(=O)N3CCN(c4cccc(Cl)c4)CC3)nnc12 | 1.55 |  | -55.2 | -8.01 | 1.8%
43 | CCN(CC)CCNC(=O)CCc1nnc2n(Cc3ccccc3Cl)c(=O)c3ccccc3n12 | -5.86 |  | -14.7 | 2.62 | -1.02%
44 | CCCC1c2cccn2CCN1C(=O)Nc1cccc(Cl)c1C (stereo not given) | -7.65 |  | -16 | -8.29 | -4.33%
45 | Cc1ccc(Cn2c(=O)c3ccccc3n3c(CCC(=O)NCCCN4CCN(C)CC4)nnc23)cc1 | -2.75 |  | -12.5 | 3.42 | -1.36%
46 | COc1ccc(-c2cc3c(cn2)CN(CCc2ccccc2)CCN3)cc1OC | -0.529 |  | -18.9 | -48.8 | 3.81% [at 85.7 µM]
47 | Cc1noc2c(N3CCOCC3)cc(-c3cccs3)nc12 | -4.75 |  | -22.1 | -11.9 | 2.07% [at 85.7 µM]
48 | O=C(NCc1ccc2c(c1)OCO2)c1sc(=S)n2c1[nH]c(=O)c1ccc(Cl)cc12 | -88.3 | 24.1 µM (active) | -87.4 | -92.6 | 
49 | COc1ccc(OC)c2c1cc1n2CC(C)(C(=O)NC2CCCCCC2)N(Cc2ccccn2)C1=O (stereo not given) | 3.33 | inactive | -20.5 | -2.24 | 
50 | CC(C)CCNC(=O)c1ccc2c(=O)[nH]c3c(C(=O)NC(C)C)sc(=S)n3c2c1 | -37.8 | 27.1 µM (active) | -37.9 | -33.6 | 
